In PubChem BioAssay AID1159580 (chemical genetic matrix, 2015):
Screen size: about 5,500 compounds; about 2,000 (36%) were called active. About 18% were inconclusive and are not listed. Cut-off read from the data, not from the text of the source: active = normalized growth mostly below about 0.91 (no sharp cut-off); inconclusive = no clear call, values can overlap the other calls; inactive = mostly above about 0.92. This is one part of the list.

Assay: chemical genetic growth profiling, strain panel (AID 1159580);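 note: tested at 20 µM; growth read once vehicle control cultures reached saturation at 30 °C; 1 = growth at the plate median or of vehicle wells; lower values mean less growth of the strain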
Conditions: S. cerevisiae deletion strains, growth OD

Measured: normalized growth

COC(=O)[C@]1(C)CC[C@]2(C)CC[C@]3(C)C4=CC=C5C(=CC(=O)C(O)=C5C)[C@]4(C)CC[C@@]3(C)[C@@H]2C1
active: locus YAL013W, strain DEP1, stronger effect = lower value 0.592 | locus YAL021C, strain ccr4, stronger effect = lower value 0.878 | locus YAL026C, strain drs2, stronger effect = lower value 0.592 | locus YAL030W, strain snc1, stronger effect = lower value 0.823 | locus YBL061C, strain skt5, stronger effect = lower value 0.635 | locus YBR009C, strain hhf1, stronger effect = lower value 0.691 | locus YBR023C, strain chs3, stronger effect = lower value 0.595 | locus YBR229C, strain ROT2, stronger effect = lower value 0.905 | locus YBR231C, strain swc5, stronger effect = lower value 0.503 | locus YBR279W, strain paf1, stronger effect = lower value 0.755 | locus YCL011C, strain gbp2, stronger effect = lower value 0.723 | locus YCL016C, strain dcc1, stronger effect = lower value 0.827 | locus YCL069W, strain vba3, stronger effect = lower value 0.775 | locus YCR088W, strain abp1, stronger effect = lower value 0.864 | locus YDL035C, strain GPR1, stronger effect = lower value 0.703 | locus YDL074C, strain BRE1, stronger effect = lower value 0.622 | locus YDL101C, strain DUN1, stronger effect = lower value 0.648 | locus YDL134C, strain PPH21, stronger effect = lower value 0.755 | locus YDL192W, strain arf1, stronger effect = lower value 0.889 | locus YDR001C, strain nth1, stronger effect = lower value 0.922 | locus YDR069C, strain doa4, stronger effect = lower value 0.514 | locus YDR137W, strain rgp1, stronger effect = lower value 0.693 | locus YDR150W, strain NUM1, stronger effect = lower value 0.835 | locus YDR159W, strain sac3, stronger effect = lower value 0.621 | locus YDR162C, strain NBP2, stronger effect = lower value 0.419 | locus YDR195W, strain ref2 1.24 [resistant] | locus YDR297W, strain sur2, stronger effect = lower value 0.646 | locus YDR318W, strain mcm21, stronger effect = lower value 0.852 | locus YDR334W, strain swr1, stronger effect = lower value 0.553 | locus YDR335W, strain msn5, stronger effect = lower value 0.733 | locus YDR392W, strain spt3, stronger effect = lower value 0.149 | locus YDR502C, strain sam2, stronger effect = lower value 0.878 | locus YEL003W, strain gim4, stronger effect = lower value 0.841 | locus YEL037C, strain rad23, stronger effect = lower value 0.814 | locus YEL061C, strain CIN8 (second series), stronger effect = lower value 0.784 | locus YEL061C, strain CIN8, stronger effect = lower value 0.76 | locus YER015W, strain faa2, stronger effect = lower value 0.687 | locus YER016W, strain bim1, stronger effect = lower value 0.78 | locus YER111C, strain swi4, stronger effect = lower value 0.573 | locus YER155C, strain BEM2 (second series), stronger effect = lower value 0.572 | locus YER155C, strain BEM2, stronger effect = lower value 0.846 | locus YER167W, strain BCK2, stronger effect = lower value 0.837 | locus YFR010W, strain ubp6, stronger effect = lower value 0.777 | locus YGL086W, strain mad1, stronger effect = lower value 0.921 | locus YGL167C, strain pmr1, stronger effect = lower value 0.881 | locus YGL173C, strain kem1, stronger effect = lower value 0.439 | locus YGL227W, strain vid30, stronger effect = lower value 0.879 | locus YGL240W, strain doc1, stronger effect = lower value 0.874 | locus YGL248W, strain PDE1, stronger effect = lower value 0.675 | locus YGL253W, strain hxk2, stronger effect = lower value 0.584 | locus YGR135W, strain pre9, stronger effect = lower value 0.843 | locus YHR013C, strain ard1, stronger effect = lower value 0.597 | locus YHR027C, strain rpn1, stronger effect = lower value 0.514 | locus YHR030C, strain SLT2, stronger effect = lower value 0.736 | locus YHR129C, strain ARP1, stronger effect = lower value 0.693 | locus YHR142W, strain chs7, stronger effect = lower value 0.488 | locus YIL066C, strain RNR3, stronger effect = lower value 0.523 | locus YIL073C, strain SPO22, stronger effect = lower value 0.531 | locus YIL125W, strain kgd1, stronger effect = lower value 0.892 | locus YJL092W, strain hpr5, stronger effect = lower value 0.836 | locus YJL095W, strain BCK1 (second series), stronger effect = lower value 0.615 | locus YJL095W, strain BCK1, stronger effect = lower value 0.634 | locus YJL115W, strain asf1, stronger effect = lower value 0.884 | locus YJL129C, strain trk1, stronger effect = lower value 0.625 | locus YJL134W, strain LCB3, stronger effect = lower value 0.921 | locus YJL154C, strain vps35, stronger effect = lower value 0.907 | locus YJL164C, strain tpk1, stronger effect = lower value 0.616 | locus YJL166W, strain qcr8, stronger effect = lower value 0.509 | locus YJL187C, strain SWE1 (second series), stronger effect = lower value 0.455
inactive: locus YBR021W, strain FUR4, stronger effect = lower value 1.02 | locus YBR171W, strain sec66, stronger effect = lower value 0.949 | locus YCL029C, strain bik1, stronger effect = lower value 0.94 | locus YDL005C, strain med2, stronger effect = lower value 0.956 | locus YDL040C, strain nat1, stronger effect = lower value 0.996 | locus YDL185W, strain tfp1, stronger effect = lower value 0.91 | locus YDR101C, strain arx1, stronger effect = lower value 0.935 | locus YDR388W, stronger effect = lower value 0.96 | locus YER110C, stronger effect = lower value 0.986 | locus YGL078C, strain dbp3, stronger effect = lower value 0.944 | locus YGR252W, strain gcn5, stronger effect = lower value 0.932 | locus YHR079C, strain IRE1 (second series), stronger effect = lower value 0.977 | locus YHR094C, strain hxt1, stronger effect = lower value 0.965 | locus YHR200W, strain rpn10, stronger effect = lower value 0.929 | locus YIR030C, strain dcg1, stronger effect = lower value 0.961 | locus YJL168C, strain set2, stronger effect = lower value 0.968
